Here are results for 31 molecules from ChEMBL document CHEMBL1157539, “Thousands of chemical starting points for antimalarial lead identification” (Nature, 2010).

Holding throughout (type): functional
For assay [1], the system named is Plasmodium falciparum. The assay can be described thus: GSK_TCMDC: Inhibition of Plasmodium falciparum 3D7 in whole red blood cells, using parasite LDH activity as an index of growth. Test compounds present at 2uM.
Assay [2] concerns Plasmodium falciparum. In words: GSK_TCMDC: Inhibition of Plasmodium falciparum Dd2 in whole red blood cells, using parasite LDH activity as an index of growth. Test compounds present at 2uM.
In assay [3] the test system is HepG2. The assay can be described thus: GSK_TCMDC: Percent inhibition of human HepG2 cell line. Test compounds present at 10uM.

The structures appear in SMILES notation.

The Inhibition is the percentage by which the read-out fell short of the control. A lower Inhibition goes with little suppression. On to `Cc1ccc(O)c(Nc2c3c(c(C#N)c4nc5ccccc5n24)CCC3)c1`, for which the figures for the Inhibition in assay [1], in assay [2] and in assay [3] were 85%, 2% and 7%, respectively.

Consider `O=C(Nc1ccccc1)N(Cc1ccccc1-c1cccc(CNC2CCCC2)c1)C1CCN(Cc2ccccc2)CC1.O=C(O)C(F)(F)F`, for which the values for the Inhibition in assay [1], in assay [2] and in assay [3] were 100%, 84% and 36%, respectively.

As to `Cl.O=C(/C=C/c1ccc(F)cc1)NC1CCC(CCN2CCCN(c3ccc(C(F)(F)F)cn3)CC2)CC1` (stereo not drawn), the Inhibition in assay [1] stood at 97%; in assay [2], 13%; in assay [3], 29%.

Consider `CCC[C@@H]([C@@H](CC(C)C)C(=O)N[C@H](C(=O)Nc1nccs1)C(C)(C)SCCNC(=O)OCC)N(O)C=O`, for which the Inhibition in assay [1] was 95%; in assay [2], 97%; in assay [3], 0%.

`N#Cc1ccc(N2CCN(Cc3ccc(-c4ccc(-c5nc6cc(F)ccc6[nH]5)s4)cc3)CC2)nc1.O=C(O)C(F)(F)F`: the Inhibition in assay [1] was 100%; in assay [2] it was 78%; in assay [3] it was 12%.

For `Cc1n[nH]c2cc(Nc3ccnc(Nc4cccc(CN5CCOCC5)c4)n3)ccc12`, the Inhibition in assay [1] came out at 83%; in assay [2], 0%; in assay [3], 33%.

As to `COc1cccc2cc(C(=O)N[C@@H](CC(C)C)C(=O)N[C@H](C=NN3CCOC3=O)CC(C)C)oc12`, the results for the Inhibition in assay [1], in assay [2] and in assay [3] were 90%, 72% and 4%, respectively.

For the molecule `O=C(NCCCCN1CCC(c2ccc(Br)cc2)CC1)c1ccc(NC(=O)c2ccc(Cl)cc2)cc1`, the values for the Inhibition in assay [1], in assay [2] and in assay [3] were 100%, 86% and 17%, respectively.

In the case of `Brc1cc(Br)c2c(c1)C(NCCCNc1nc3ncccc3[nH]1)CCN2.O=C(O)CCC(=O)O` (stereo not drawn), the values for the Inhibition in assay [1], in assay [2] and in assay [3] were 99%, 83% and 5%, respectively.

Consider `Cl.O=C(C=Cc1ccc(C(=O)Nc2ccc(C3=NCCN3)cc2)cc1)Nc1ccc(C2=NCCN2)cc1`, for which the Inhibition turned out to be 97% in assay [1], 100% in assay [2] and 0% in assay [3].

For `CCOc1ccc(NC(=O)c2cn3nc(-c4ccc(OCC)cc4)cc3nc2C2CCNCC2)cc1.Cl`, the Inhibition in assay [1] is reported as 100%; in assay [2] it was 39%; in assay [3], 36%.

Consider `COCCNCc1ccc(-c2ccc(CNC3CCN(Cc4ccccc4)CC3)cc2)cc1.O=C(O)C(F)(F)F`, for which the values for the Inhibition in assay [1], in assay [2] and in assay [3] were 100%, 61% and 22%, respectively.

As for `CCOc1cc2ccccc2cc1CNCCCCCCNCc1cc2ccccc2cc1OCC.CS(=O)(=O)O`, the Inhibition in assay [1] was found to be 100%; in assay [2], 76%; in assay [3] it was 99%.

As for `Fc1ccc2[nH]c(-c3ccc(-c4ccc(CN5CCCCC5)cc4)cc3)nc2c1.O=C(O)C(F)(F)F`, the results for the Inhibition in assay [1], in assay [2] and in assay [3] were 98%, 100% and 31%, respectively.

In the case of `COc1ccc(-c2ccc(NC(=O)c3ccc(C#N)cc3)cc2)cc1CN1CCCC1.O=C(O)C(F)(F)F`, the Inhibition is reported as 95% in assay [1], 51% in assay [2] and 40% in assay [3].

As to `N#Cc1ccc(CN2CCC(Oc3ccc(NC(=O)c4cccs4)cc3Cl)CC2)cc1.O=C(O)C(F)(F)F`, the values for the Inhibition in assay [1], in assay [2] and in assay [3] were 95%, 96% and 26%, respectively.

Turning to `COc1ccc(CNC2CCN(C)CC2)cc1-c1ccc(S(=O)(=O)NCCc2ccccn2)c(C)c1.O=C(O)C(F)(F)F`, the Inhibition in assay [1] was determined as 96%; in assay [2], 91%; in assay [3], 7%.

`CCCCC(CCCC)CN1C(=O)C(c2ccccc2)(c2ccccc2)N=C1N.O=CO`: the Inhibition is on record as 96% in assay [1], 96% in assay [2] and 28% in assay [3].

Take `Cc1cc(Nc2nc(Nc3cccc(Cl)c3)nc3ccccc23)n[nH]1`: the Inhibition in assay [1] was 100%; in assay [2] it was 95%; in assay [3], 9%.

Consider `O=C(Nc1ccc([N+](=O)[O-])cc1Br)c1cc2ccccc2nc1Cl`, for which the Inhibition in assay [1] was determined as 97%; in assay [2], 68%; in assay [3], 0%.

On to `COc1ccc(-c2cnc3ccc(NCc4ccc(S(N)(=O)=O)cc4)nn23)cn1`, for which the Inhibition in assay [1] stood at 98%; in assay [2], 98%; in assay [3], 16%.

On to `Cc1cc(NC(=O)Nc2cccc(C#N)c2)c2ccccc2n1`, for which the Inhibition in assay [1] was determined as 100%; in assay [2], 82%; in assay [3], 17%.

Take `O=C(Nc1cccc(CN2CCCN(Cc3ccccc3)CC2)c1)c1ccc(Cl)c(Cl)c1.O=C(O)C(F)(F)F`: the Inhibition in assay [1] is listed as 95%; in assay [2] it was 16%; in assay [3], 23%.

As to `CC(C)Nc1cc(C(=O)N[C@@H](Cc2ccccc2)[C@H](O)CNC2CCCCC2)cc(N2CCCCS2(=O)=O)c1.O=CO`, the results for the Inhibition in assay [1], in assay [2] and in assay [3] were 98%, 98% and 9%, respectively.

As to `Cc1nc2sccn2c1C(=O)NCCc1ccccc1Cl`, the Inhibition is recorded as 96% in assay [1], 1% in assay [2] and 6% in assay [3].

Consider `CC(C)=CCc1c(-c2ccc(O)cc2O)oc2c3c(cc(O)c2c1=O)OC(C)(C)C=C3` [MORUSIN], for which the results for the Inhibition in assay [1], in assay [2] and in assay [3] were 89%, 8% and 1%, respectively.

For the molecule `O=C(Nc1cccc(-c2csc(-c3ccccc3)n2)c1)c1cccs1`, the Inhibition in assay [1] is 89%; in assay [2], 71%; in assay [3] it was 0%.

In the case of `Cc1ccccc1C1CCN(C2CCC(NC(=O)/C=C/c3ccc4c(c3)OC(F)(F)O4)CC2)CC1` (stereo not drawn), the Inhibition in assay [1] was determined as 100%; in assay [2], 39%; in assay [3], 75%.

Turning to `COc1cccc(-c2csc(C(=O)NCC3CCN(Cc4ccc(C(C)(C)C)cc4)C3)c2)c1.O=C(O)C(F)(F)F` (stereo not drawn), the Inhibition in assay [1] is listed as 95%; in assay [2], 10%; in assay [3], 30%.

For `Cc1[nH]c(C)c(-c2ccc(-c3cccc(Cl)c3)nc2)c(=O)c1Cl`, the Inhibition in assay [1] was determined as 97%; in assay [2], 97%; in assay [3] it was 15%.

For the molecule `COc1cc2nccc(Nc3ccc(NC(=O)c4ccc(C)cc4)c(O)c3)c2cc1OC.Cl`, the Inhibition was 100% in assay [1], 77% in assay [2] and 96% in assay [3].
